M1 PAM parental – nonselective calcium activators in parental CHO-K1 cells, primary screen, counter-screen for M1 PAM project, cell-based, Fluo-8 calcium fluorescence, full deck, 1536-well; activation, % at 3 µM; 0.02% of 360,000 active; ATP EC20; 0% at ATP EC20, 100% at ATP max; AID 602247, 2012;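 active = activation above the run cutoff, the mean activation of all test compounds plus 3 SD, cut at about 40% in these data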;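 note: peak over basal fluorescence ratio in a 140 s read after ATP addition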
M1 antag – human M1 muscarinic receptor antagonists, primary screen, CHO-K1 cells, Fluo-8 calcium fluorescence, 1536-well; Muscarinic acetylcholine receptor M1 (Homo sapiens), P11229; CHO-K1 hM1, ACh EC80 antagonist; inhibition, % at 3 µM; 1.3% of 360,000 active; AID 588852, 2011;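 active = percent inhibition above its own plate's cutoff, namely the mean of that plate's compound wells plus 3 SD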;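 note: peak over basal fluorescence ratio during 140 s after agonist addition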
Target sequence (P11229 whole entry, looked up): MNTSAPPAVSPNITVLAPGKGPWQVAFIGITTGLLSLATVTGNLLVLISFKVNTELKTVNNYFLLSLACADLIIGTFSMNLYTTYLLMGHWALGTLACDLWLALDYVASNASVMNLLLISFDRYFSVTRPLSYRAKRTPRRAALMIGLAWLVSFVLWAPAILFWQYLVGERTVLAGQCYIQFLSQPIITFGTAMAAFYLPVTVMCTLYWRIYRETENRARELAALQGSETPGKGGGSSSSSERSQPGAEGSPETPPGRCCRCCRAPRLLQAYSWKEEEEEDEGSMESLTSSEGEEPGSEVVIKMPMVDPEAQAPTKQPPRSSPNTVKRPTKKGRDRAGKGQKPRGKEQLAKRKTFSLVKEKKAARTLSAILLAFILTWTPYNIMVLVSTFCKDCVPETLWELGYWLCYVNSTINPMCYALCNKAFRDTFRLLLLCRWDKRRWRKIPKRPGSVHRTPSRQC
M1 ag parental – counter-screen for M1 agonists: effect in parental CHO-K1 cells; Fluo-8 calcium fluorescence; scaled to maximal ATP response, vehicle zero; activation, % at 3 µM; 0.48% of 360,000 active; in the data active = activation above about 15%;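 note: untransfected CHO-K1 host cells lacking M1 receptor as counterscreen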
CHRM1 agonist – human M1 muscarinic receptor agonists, primary screen, Fluo-8 calcium fluorescence, CHO-K1 cells, HTS | AID 588814, 2011 | Muscarinic acetylcholine receptor M1 (Homo sapiens), P11229 | CHO-K1 hM1, agonist mode; 0% DMSO, 100% acetylcholine EC100 | activation, % at 3 µM | 0.33% of 360,000 active;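 active = activation above the run's mean compound activation plus 3 SD, cut at about 16% in these data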;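 note: peak over basal fluorescence ratio within a 140 s kinetic read after compound addition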
M1 PAM – human M1 muscarinic receptor positive allosteric modulators, primary screen, CHO-K1 cells, Fluo-8 calcium fluorescence, 1536-well; Muscarinic acetylcholine receptor M1 (Homo sapiens), P11229; activation, % at 3 µM; 0.088% of 360,000 active; CHO-K1 hM1, ACh EC20; 0% = ACh EC20, 100% = maximal ACh; in the data active = activation above about 19%, passing the limit was not always enough
CHO-K1 Ca antag – counter-screen for M1 antagonists: effect in parental CHO-K1 cells; ATP-induced calcium, Fluo-8 fluorescence; 0.6% of 360,000 active; inhibition, % at 3 µM;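 active = inhibition above a per-plate cutoff, the plate's mean sample inhibition plus 3 SD, cut at about 24% in these data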
Large screens that a line does not name were inactive. Shown are actives, neighbours in structure and some others; about 2.3% of the full set was active somewhere.

CCOC(=O)C1=C(NC(=S)NC(=O)c2ccccc2)c2ccccc2CC1C(C)C (configuration not stated)	none
Cc1ccccc1COc1cccn2c(N(C)C(=O)CCC3CCCC3)c(C)nc12	M1 antag 39
Cc1ccc(F)c(NC(=O)/C(C#N)=C(\O)c2ccc(C(C)(C)C)cc2)c1	none
CCCC(C)(C)C(=O)N1CCC1(C)C(=O)Nc1cccc2ccccc12 (configuration not stated)	none
CCOc1ccccc1N(CC(=O)N1CCC(C)CC1)S(=O)(=O)c1ccc(C)cc1	M1 antag 32
CCOC(=O)C1(CCc2ccccc2)CCN(Cc2ccc(C(=O)OC)cc2)CC1	none
O=S1(=O)CCC(NC(=S)N2CCOCC2)C1 (configuration not stated)	none
COc1cccc(CN(C)C(=O)c2ccc(OCC(=O)Nc3cccc(C(F)(F)F)c3)c(OC)c2)c1	M1 antag 40
COc1ccc(S(=O)(=O)N2CCCCCC2)cc1C(=O)N(C)Cc1ccc(F)cc1	M1 PAM 25
CNC(=O)CN(c1ccc2c(c1)OCCO2)S(C)(=O)=O	none
CCC(=O)N1CCCC(C)(C(=O)NS(=O)(=O)c2cccs2)C1 (configuration not stated)	none
COCCOC(=O)c1[nH]c2c(c1C)C(=O)CC(c1ccc(OC)c(OC)c1)C2 (configuration not stated)	none
CCN1CCN(c2cc(C)c3cc(NC(=O)Cc4ccc(OC)c(OC)c4)ccc3n2)CC1	CHO-K1 Ca antag 28
CC(=O)NC(c1ccccc1)c1nc(-c2cccc(C(F)(F)F)c2)cs1 (configuration not stated)	CHO-K1 Ca antag 29.3
CCOc1ccc(/C=N/Nc2cc(=O)n(C)c(=O)n2C)cc1	none
CC1=NN2C(=N)/C(=C\c3cc(C)n(-c4ccccc4)c3C)C(=O)N=C2S1	none
CCN(CC)CCOC(=O)/C=C/c1ccccc1	none
c1ccc(C(Cc2nc(-c3ccncc3)no2)c2ccccc2)cc1	M1 antag 24.2
O=C(NCc1cccnc1)c1ccc(S(=O)(=O)N2CCCCC2)cc1	none
CN(CCOC(=O)C1c2ccccc2Oc2ccccc21)C(C)(C)C	M1 antag 98
COc1ccc(CNCCC(c2ccc(OC(C)C)cc2)C(C)C)cc1OC (configuration not stated)	none
Fc1ccc(-n2cc(-c3ccccc3)c3c(N4CCOCC4)ncnc32)cc1	M1 antag 33.2
COc1ccc(NC(=O)c2ccc3ccccc3c2OC)cc1	M1 ag parental 22
COc1ccc(N2CCN(C(CNC(C)=O)c3ccc4c(c3)OCO4)CC2)cc1 (configuration not stated)	none
O=C(c1ccc2c3c(cccc13)CC2)C1CCCN(Cc2cccnc2)C1 (configuration not stated)	none
Cc1ccccc1C1c2[nH]c3ccccc3c2CCN1Cc1cccn1-c1ncccn1 (configuration not stated)	M1 antag 66
CCN(CC)c1ccc2nc3ccccc3[n+](CC)c2c1	M1 antag 69
O=S(=O)(Nc1ccc(F)cc1)c1ccc(S(=O)(=O)N2CCOCC2)cc1	M1 ag parental 34, CHRM1 agonist 24
CN(C)S(=O)(=O)c1cc(NC(=O)c2ccc(-n3ccnc3)c([N+](=O)[O-])c2)ccc1Cl	M1 antag 25.5
O=C(Nc1cccnc1)NC1CCCCC1	none
Cc1cc(C)nc(NC2=NCCN2C(=S)Nc2ccc(C)c(C)c2)n1	none

Assay outcomes as filed in PubChem BioAssay.
